Source: PubChem BioAssay (NCATS)
Records with an inconclusive call do not appear. Activity calls are given as the source filed them. Unless noted, the call rests on the fitted dose curve.

Experiments:
[1] = Primary qHTS for inhibitors of SARS-S pseudo-typed particle cell entry (AID 1479145); conditions: outcome: dose series up to 57.1 µM unless noted; further: nearly all actives have a fitted effect of over 45% in size; on activity change, negative = inhibition: on the % scale 0 is the no-effect control and ±100 the full control effect
[2] = Primary qHTS for Huh7 cytotoxicity: counterscreen for inhibitors of MERS-S pseudotyped particle cell entry (AID 1479147); conditions: outcome: dose series up to 57.1 µM unless noted
[3] = Primary qHTS for inhibitors of MERS-S pseudo-typed particle cell entry (AID 1479149); conditions: outcome: dose series up to 57.1 µM unless noted; further: nearly all actives have a fitted effect of over 60% in size; on activity change, negative = inhibition: on the % scale 0 is the no-effect control and ±100 the full control effect
[4] = Primary qHTS for Vero E6 cytotoxicity: counterscreen for inhibitors of SARS-S pseudo-typed particle cell entry (AID 1479150); conditions: outcome: dose series up to 57.1 µM unless noted; on activity change, negative = cytotoxicity: on the % scale 0 is the no-effect control and ±100 the full control effect
[5] = Cytotoxicity counterscreen for inhibitors of SARS-CoV-2 cell entry (AID 1645845); conditions: outcome: dose series up to 57.1 µM unless noted; further: nearly all actives have a fitted effect of over 50% in size; on activity change, negative = cytotoxicity: on the % scale 0 is the no-effect control and ±100 the full control effect
How it was run: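 Counterscreen run in the same HEK293-ACE2 line as the pseudotyped-particle entry assay, without particles. Viability after 48 h at 37 C was read as ATP luminescence, scaled between cell-containing and cell-free wells.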

[6] = Primary qHTS to identify inhibitors of SARS-CoV-2 cell entry (AID 1645846); conditions: SARS-CoV-2 pseudovirus cell entry assay, luminescence; activity change, negative = inhibition: at 57.1 µM (top of the series) unless noted; further: nearly all actives have a fitted effect of over 45% in size
How it was run: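 Data are normalized to wells receiving SARS-CoV-2-S pseudoparticles and those given bald particles. Entry signal was luciferase luminescence in stable hACE2 Expi293F cells, 48 hr post-infection, after 1 hr compound pretreatment.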

[7] = biological target: Peroxisome proliferator-activated receptor delta (Homo sapiens) (UniProt Q03181); experiment: qHTS assay for small molecule agonists of peroxisome proliferator-activated receptor delta signaling (AID 588534);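 further: 0% = DMSO basal wells and 100% = positive control agonist at 10 µM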
Sequence of Peroxisome proliferator-activated receptor delta (Homo sapiens) (Q03181 whole entry, looked up): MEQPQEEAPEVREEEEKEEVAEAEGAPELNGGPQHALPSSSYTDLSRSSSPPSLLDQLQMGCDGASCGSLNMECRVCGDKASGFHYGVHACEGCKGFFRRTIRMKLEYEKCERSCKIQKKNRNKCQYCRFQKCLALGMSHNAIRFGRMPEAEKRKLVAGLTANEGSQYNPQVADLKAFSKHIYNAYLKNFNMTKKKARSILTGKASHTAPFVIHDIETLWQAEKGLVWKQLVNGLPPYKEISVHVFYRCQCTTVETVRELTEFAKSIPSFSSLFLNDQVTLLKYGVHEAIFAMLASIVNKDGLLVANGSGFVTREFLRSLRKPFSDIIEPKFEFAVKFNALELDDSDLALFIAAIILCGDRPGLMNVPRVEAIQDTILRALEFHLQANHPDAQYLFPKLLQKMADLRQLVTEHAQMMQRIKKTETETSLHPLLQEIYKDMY
How it was run: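 Agonist-mode beta-lactamase reporter readout (CCF4 dye, 2 h at RT) after 18 h at 37 °C exposure to a titration; Hill-equation fitting gave EC50 and maximal response.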

[8] = biological target: Nuclear receptor subfamily 1 group I member 3 (Homo sapiens) (UniProt Q14994); experiment: Primary qHTS for antagonist of constitutive androstane receptor (CAR) against the NCATS DSHEA and TCM libraries (AID 1794836; active means well fitted curve in the direction sought with a large enough effect; an effect the other way counts as inactive or inconclusive;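 further: HepG2 cells stably expressing hCAR with CYP2B6 luciferase reporter stimulated by CITCO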)
Sequence of Nuclear receptor subfamily 1 group I member 3 (Homo sapiens) (Q14994 whole entry, looked up): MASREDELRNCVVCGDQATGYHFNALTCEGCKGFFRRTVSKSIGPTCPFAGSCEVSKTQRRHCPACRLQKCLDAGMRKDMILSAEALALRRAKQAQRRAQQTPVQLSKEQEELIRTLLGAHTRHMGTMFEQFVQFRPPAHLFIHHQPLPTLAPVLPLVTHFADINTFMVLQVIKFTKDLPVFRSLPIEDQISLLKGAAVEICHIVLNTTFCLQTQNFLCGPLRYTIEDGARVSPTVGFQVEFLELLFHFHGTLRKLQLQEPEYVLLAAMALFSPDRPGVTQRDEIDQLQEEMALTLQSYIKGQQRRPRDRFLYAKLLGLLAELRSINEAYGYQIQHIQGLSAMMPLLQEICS
How it was run: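 HepG2-CYP2B6-hCAR cells, attached 5 h, given compounds plus CITCO agonist […], incubated 24 h at 37 C. Luciferase luminescence read, multiplexed with CellTiter-Fluor viability (Ex/Em 405/540 nm).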

[9] = KB-8-5-11 P-gp reporter qHTS against the NCATS DSHEA and TCM libraries (AID 1919977; active means well fitted curve in the direction sought with a large enough effect; an effect the other way counts as inactive or inconclusive; further: 0% is about no effect)
How it was run: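 Cells were seeded, allowed ~4 h to attach, dosed by pin tool (substance titrations), incubated ~72 h at 37C, then lysed with CellTiter-Glo for 30 min at room temperature before luminescence reading.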

[10] = biological target: Glutathione peroxidase 1 (Homo sapiens) (UniProt P07203); experiment: Primary qHTS Assay for Inhibitors of Recombinant Selenoprotein Glutathione Peroxidase 1 (GPX1) (AID 1845191; active means well fitted curve in the direction sought with a large enough effect; an effect the other way counts as inactive or inconclusive; further: on the % scale 0 is the no-effect control and ±100 the full control effect; nearly all actives have a fitted effect of over 65% in size)
Sequence of Glutathione peroxidase 1 (Homo sapiens) (P07203 whole entry, looked up): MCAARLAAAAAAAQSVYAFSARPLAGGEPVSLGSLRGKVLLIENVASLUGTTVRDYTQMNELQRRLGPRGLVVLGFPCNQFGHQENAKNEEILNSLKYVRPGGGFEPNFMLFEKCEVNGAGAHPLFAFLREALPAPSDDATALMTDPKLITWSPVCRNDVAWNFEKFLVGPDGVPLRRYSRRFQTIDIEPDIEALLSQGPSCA
How it was run: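 GR-coupled readout: NADPH consumption tracked by fluorescence, ex 340/em 450 nm, at t=0 and after 15 min at RT. Final mix 10 nM GPX1, 1 mM GSH, 0.5 mM CHP, 0.5 mM NADPH, 100 nM GR, 0.01% BSA, following 30 min enzyme–compound preincubation.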

[11] = biological target: Phospholipid hydroperoxide glutathione peroxidase GPX4 (Homo sapiens) (UniProt P36969); experiment: Primary qHTS Assay for Inhibitors of Recombinant Selenoprotein Glutathione Peroxidase 4 (GPX4) (AID 1845192; active means well fitted curve in the direction sought with a large enough effect; an effect the other way counts as inactive or inconclusive; further: on the % scale 0 is the no-effect control and ±100 the full control effect; nearly all actives have a fitted effect of over 65% in size)
Sequence of Phospholipid hydroperoxide glutathione peroxidase GPX4 (Homo sapiens) (P36969 whole entry, looked up): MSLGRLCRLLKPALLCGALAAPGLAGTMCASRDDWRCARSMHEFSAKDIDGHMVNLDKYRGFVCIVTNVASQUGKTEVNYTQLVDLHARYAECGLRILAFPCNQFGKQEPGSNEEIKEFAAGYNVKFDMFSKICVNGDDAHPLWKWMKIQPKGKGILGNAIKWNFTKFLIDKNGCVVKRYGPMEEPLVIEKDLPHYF
How it was run: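 Steps: GPX4 plus compound, 30 min RT; add GR/GSH/NADPH master mix; start with cumene hydroperoxide; read 340/450 nm fluorescence at 0 and 15 min. Finals were 200 nM GPX4, 1 mM GSH, 0.5 mM CHP, 0.5 mM NADPH, 100 nM GR.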

CC(=O)O[C@H]1CC[C@@]2(C)C(=CC[C@H]3[C@@H]4CC[C@H](C(C)=O)[C@@]4(C)CC[C@@H]32)C1
-16.3%: activity change, negative = inhibition [6]
inactive: Potency [1] | Potency [2] | Potency [3] | Potency [4] | Potency [5]

C[C@@H]1CC2C3C[C@H](F)C4=CC(=O)C=C[C@]4(C)[C@@]3(F)[C@@H](O)C[C@]2(C)[C@@]1(OC(=O)c1ccco1)C(=O)SCF (some centres not stated)
3.79%: activity change, negative = inhibition [6]
inactive: Potency [1] | Potency [2] | Potency [3] | Potency [4] | Potency [5]

Cn1c(=O)cc(N2CCCC(N)C2)n(Cc2ccccc2C#N)c1=O (configuration not stated)
inactive: Potency [1] | Potency [2] | Potency [3] | Potency [4] | Potency [5]
-28.9%: activity change, negative = inhibition [6]

Cn1nnc(-c2ccc(-c3ccc(N4C[C@@H](CO)OC4=O)cc3F)cn2)n1
inactive: Potency [1] | Potency [2] | Potency [3] | Potency [4] | Potency [5] | Potency [6]

CCCCCCCCCCCCCCCCCC(=O)OCC(C)O (configuration not stated)
-21% [at 114 µM]: activity change, negative = inhibition [6]
inactive: Potency [1] | Potency [2] | Potency [3] | Potency [4] | Potency [5]

O=P(O)(O)OC(Cn1cncn1)(Cn1cncn1)c1ccc(F)cc1F
inactive: Potency [1] | Potency [2] | Potency [3] | Potency [4] | Potency [5]
-20.2%: activity change, negative = inhibition [6]

NC(=S)NS(=O)(=O)c1ccc(N)cc1
-18.4%: activity change, negative = inhibition [6]
inactive: Potency [1] | Potency [2] | Potency [3] | Potency [4] | Potency [5]

CN1C(=O)[C@]23C[C@H]4C(C)(C)[C@]5(CNc6c5ccc5c6OC=CC(C)(C)O5)C[C@@]41CN2CC[C@@]3(C)O
inactive: Potency [1] | Potency [2] | Potency [3] | Potency [4] | Potency [5] | Potency [6]

C/C(=C\C(=O)OCCCCCCCCC(=O)O)C[C@@H]1OC[C@H](C[C@@H]2O[C@H]2[C@@H](C)[C@H](C)O)[C@@H](O)[C@H]1O
-28.4%: activity change, negative = inhibition [6]
inactive: Potency [1] | Potency [2] | Potency [3] | Potency [4] | Potency [5]

CCCCCCCCCCCCCCCC(=O)OC1C(SC)OC(C(NC(=O)C2CC(CCC)CN2C)C(C)Cl)C(O)C1O (configuration not stated)
inactive: Potency [1] | Potency [2] | Potency [3] | Potency [4] | Potency [5]
-14%: activity change, negative = inhibition [6]

O=C(O)[C@@H]1C(=CCO)O[C@@H]2CC(=O)N12
inactive: Potency [1] | Potency [2] | Potency [3] | Potency [4] | Potency [5] | Potency [6]

C[C@]12C=CC(=O)C=C1CC[C@@H]1[C@@H]2[C@@H](O)C[C@@]2(C)[C@H]1CC[C@]2(O)C(=O)COC(=O)c1cccc(S(=O)(=O)O)c1
-5.05%: activity change, negative = inhibition [6]
inactive: Potency [1] | Potency [2] | Potency [3] | Potency [4] | Potency [5]

Oc1c(Br)cc(Br)cc1CNC1CCC(O)CC1 (configuration not stated)
inactive: Potency [1] | Potency [2] | Potency [3] | Potency [4] | Potency [5]
-15.3%: activity change, negative = inhibition [6]

NCCCC[C@H](NC(=O)[C@@H]1CCCN1C(=O)[C@@H]1CSSC[C@H](N)C(=O)N[C@@H](Cc2ccccc2)C(=O)N[C@@H](Cc2ccccc2)C(=O)N[C@@H](CCC(N)=O)C(=O)N[C@@H](CC(N)=O)C(=O)N1)C(=O)NCC(N)=O
-27.3%: activity change, negative = inhibition [6]
inactive: Potency [1] | Potency [2] | Potency [3] | Potency [4] | Potency [5]

COC(=O)CCC[N+](C)(C)C
-38.5%: activity change, negative = inhibition [6]
inactive: Potency [1] | Potency [2] | Potency [3] | Potency [4] | Potency [5]

CO/N=C(/C(=O)N[C@@H]1C(=O)N2C(C(=O)O)=CCS[C@H]12)c1csc(N)n1
inactive: Potency [1] | Potency [2] | Potency [3] | Potency [4] | Potency [5]
-20.9%: activity change, negative = inhibition [6]

CN(Cc1ccccc1)C(=O)[C@H](NC(=O)c1cc2cc(NC(=O)c3ccccc3-c3ccc(C(F)(F)F)cc3)ccc2n1C)c1ccccc1
-7.12%: activity change, negative = inhibition [6]
inactive: Potency [1] | Potency [2] | Potency [3] | Potency [4] | Potency [5]

CCOC(=O)CN[C@@H](C(=O)N1CC[C@H]1C(=O)NCc1ccc(/C(N)=N/O)cc1)C1CCCCC1
inactive: Potency [1] | Potency [2] | Potency [3] | Potency [4] | Potency [5]
-19.7%: activity change, negative = inhibition [6]

C[C@H]1C[C@@H]2[C@H]([C@@H](O)C[C@@]3(C)[C@H]2CC[C@]3(O)C(=O)COC(=O)CCC(=O)O)[C@@]2(C)C=CC(=O)C=C12
inactive: Potency [1] | Potency [2] | Potency [3] | Potency [4] | Potency [5]
-18.6%: activity change, negative = inhibition [6]

CC[C@H]1[C@@H](O)[C@@H]2[C@H](CC[C@]3(C)[C@@H]([C@H](C)CCC(=O)O)CC[C@@H]23)[C@@]2(C)CC[C@@H](O)C[C@@H]12
inactive: Potency [1] | Potency [2] | Potency [3] | Potency [4] | Potency [5]
-6.18%: activity change, negative = inhibition [6]

C[N+](C)(CCCCCC[N+](C)(C)C1c2ccccc2-c2ccccc21)C1c2ccccc2-c2ccccc21
-0.342%: activity change, negative = inhibition [6]
inactive: Potency [1] | Potency [2] | Potency [3] | Potency [4] | Potency [5]

N[C@H](Cc1ccccc1)C(=O)O
inactive: Potency [1] | Potency [2] | Potency [3] | Potency [4] | Potency [5]
-27.4% [at 27.1 µM]: activity change, negative = inhibition [6]

Cn1c(=O)cc(N2CCC[C@@H](N)C2)n(Cc2cc(F)ccc2C#N)c1=O
inactive: Potency [1] | Potency [2] | Potency [3] | Potency [4] | Potency [5]
-23.7%: activity change, negative = inhibition [6]

CCCCCCCCCCCCCCCCCCCCCCCCCCCCO
inactive: activity change, negative = inhibition [1] -10.7% [at 0.573 µM] | outcome [2] inactive [at 0.573 µM] | outcome [3] inactive [at 0.573 µM] | activity change, negative = cytotoxicity [4] 3.84% [at 0.573 µM] | outcome [5] inactive [at 0.702 µM] | outcome [6] inactive [at 0.702 µM]

CCC(=O)O[C@]1(C(=O)COC(C)=O)CC[C@H]2[C@@H]3CCC4=CC(=O)CC[C@]4(C)[C@H]3[C@@H](O)C[C@@]21C
-0.634%: activity change, negative = inhibition [6]
inactive: Potency [1] | Potency [2] | Potency [3] | Potency [4] | Potency [5]

O=P(O)(O)CP(=O)(O)O
inactive: Potency [1] | Potency [2] | Potency [3] | Potency [4] | Potency [5]
-15.6%: activity change, negative = inhibition [6]

C#C[C@]1(O)CC[C@H]2[C@@H]3CCC4=C/C(=N/O)CC[C@@H]4[C@H]3CC[C@@]21CC
inactive: Potency [1] | Potency [2] | Potency [3] | Potency [4] | Potency [5]
-1.12%: activity change, negative = inhibition [6]

CN[C@@H]1[C@H](O[C@H]2[C@H](O[C@@H]3[C@@H](O)[C@H](O)[C@@H](N=C(N)N)[C@H](O)[C@H]3N=C(N)N)O[C@@H](C)[C@]2(O)C=O)O[C@@H](CO)[C@H](O)[C@H]1O
inactive: activity change, negative = inhibition [1] -20.2% [at 11.4 µM] | activity change, negative = cytotoxicity [2] -3.3% [at 11.4 µM] | outcome [3] inactive [at 11.4 µM] | activity change, negative = cytotoxicity [4] -2.76% [at 11.4 µM] | Potency [5] | Potency [6]
-18.7% [at 11.3 µM]: activity change, negative = inhibition [6]

C#C[C@]1(O)CC[C@H]2[C@@H]3CCC4=CC(=O)CCC4[C@H]3CC[C@@]21CC (some centres not stated)
inactive: Potency [1] | Potency [2] | Potency [3] | Potency [4] | Potency [5]
-19.1%: activity change, negative = inhibition [6]

C=C(C)C1CC=C(C)CC1 (configuration not stated)
inactive: Potency [1] | Potency [2] | Potency [3] | Potency [4] | Potency [5]
-21.4% [at 114 µM]: activity change, negative = inhibition [6]

CC(=O)CCC1C(=O)N(c2ccccc2)N(c2ccccc2)C1=O
inactive: Potency [1] | Potency [2] | Potency [3] | Potency [4] | Potency [5]
-21%: activity change, negative = inhibition [6]

CC1(C)S[C@@H]2[C@H](NC(=O)COc3ccccc3)C(=O)N2[C@H]1C(=O)O
inactive: outcome [7] | Potency [1] | Potency [2] | Potency [3] | Potency [4] | Potency [5]
-8.38%: activity change, negative = inhibition [6]

CC/C=C\C/C=C\C/C=C\C/C=C\C/C=C\C/C=C\CCC(=O)O
3.74%: activity change, negative = inhibition [6]
inactive: Potency [1] | Potency [2] | Potency [3] | Potency [4] | Potency [5] | Potency [8]

Cc1ncc(COP(=O)(O)O)c(C)c1O
inactive: Potency [1] | Potency [2] | Potency [3] | Potency [4] | Potency [5] | Potency [8] | Potency [9]
-31.2%: activity change, negative = inhibition [6]

COC1(O[C@H]2CC[C@H]3[C@@H]4CC[C@H]5C[C@@H]6S[C@@H]6C[C@]5(C)[C@H]4CC[C@]23C)CCCC1
inactive: Potency [1] | Potency [2] | Potency [3] | Potency [4] | Potency [5] | Potency [6] | Potency [10] | Potency [11]
